# ID4 SMM: binders of human ID4 protein | small molecule microarray, Flag-ID4 binding, fluorescence F/B | calls only | hit rate 1.2% among 31,000 | AID 624137 | P47928; call rule not given here;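 also: a binder raises fluorescence above local background on the spot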
# STK33 inh: inhibitors of human STK33 kinase; Q9BYT3; ADP-Glo luminescence, MBP substrate; inhibition, % at 12.5 µM; hit rate 0.44% among 27,000; in the data active = inhibition above about 20%
# Target sequence (Q9BYT3 whole entry, looked up): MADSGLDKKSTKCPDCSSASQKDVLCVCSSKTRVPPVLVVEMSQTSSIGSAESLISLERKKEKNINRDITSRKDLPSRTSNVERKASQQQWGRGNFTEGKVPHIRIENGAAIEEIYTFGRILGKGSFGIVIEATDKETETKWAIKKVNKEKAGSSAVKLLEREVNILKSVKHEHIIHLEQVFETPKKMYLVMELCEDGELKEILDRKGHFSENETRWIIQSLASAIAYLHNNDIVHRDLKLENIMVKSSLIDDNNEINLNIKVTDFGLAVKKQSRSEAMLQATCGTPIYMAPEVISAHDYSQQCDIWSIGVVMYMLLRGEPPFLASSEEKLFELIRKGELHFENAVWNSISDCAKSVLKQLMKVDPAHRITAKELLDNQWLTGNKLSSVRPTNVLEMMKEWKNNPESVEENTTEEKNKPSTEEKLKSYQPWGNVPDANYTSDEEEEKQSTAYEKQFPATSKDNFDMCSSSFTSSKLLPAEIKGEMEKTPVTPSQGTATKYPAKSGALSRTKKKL
# mut p53 react: re-activators of the mutant p53 pathway. SW480 PUMA-promoter luciferase, p53 mutant reactivation. hit rate 1.5% among 28,000. activation, % at 9.98 µM; in the data active = activation above about 52%
# NOMO-1 viab: STK33 inhibitor candidate reducing NOMO-1 cell viability | hit rate 7.5% among 37,000 | inhibition, % (no concentration beside the values) | NOMO-1 AML viability, CellTiter-Glo luminescence, 72 h | AID 2330; in the data active = inhibition above about 80%
# Numbers stand for hits; – = inactive; · = no result shown; + = active, no number. The entries come from a sample that favours hits as a whole.
SMILES,ID4 SMM,STK33 inh,mut p53 react,NOMO-1 viab
C[C@@H]1CN([C@H](C)CO)C(=O)Cc2cc(NC(=O)NC3CCCCC3)ccc2O[C@@H]1CN(C)S(=O)(=O)c1ccc(Cl)cc1,–,–,–,–
CCCCCCCCC/C=C/C(=O)CCc1ccc(O)c(OC)c1,·,–,–,·
C=C1C(=O)O[C@@H]2/C=C(\C)[C@H](OC(C)=O)C/C=C(/C)C[C@@H](OC(=O)/C(=C/CO)CO)C12 (stereo partly specified),·,–,·,108
C[C@H]1CN([C@@H](C)CO)C(=O)c2cc(NS(=O)(=O)c3ccccc3)ccc2O[C@H]1CN(C)Cc1ccccc1,·,–,–,–
Cc1cc(=O)[nH]c(SCC(=O)c2cc(C(C)(C)C)c(O)c(C(C)(C)C)c2)n1,–,–,–,–
C[C@H]1CN([C@@H](C)CO)C(=O)c2cc(NC(=O)Nc3ccccc3)ccc2O[C@@H]1CN(C)Cc1ccccc1,·,–,·,–
O=C(Cn1cc(C(=O)c2ccccc2)c2ccccc21)Nc1ccc(Cl)cc1,–,–,–,–
C[C@@H]1CCCCO[C@@H](CN(C)C(=O)CCC(F)(F)F)[C@@H](C)CN([C@@H](C)CO)C(=O)c2cc(NC(=O)CCC(F)(F)F)ccc2O1,–,·,–,·
Cc1ccc(S(=O)(=O)Nc2ccc3c(c2)C(=O)N([C@H](C)CO)C[C@H](C)[C@H](CN(C)S(=O)(=O)c2cccs2)O3)cc1,·,–,·,–
C[C@H](CO)N1C[C@H](C)[C@H](CN(C)CC2CCCCC2)Oc2ccc(NS(=O)(=O)c3ccc(F)cc3)cc2CC1=O,·,–,·,104.0
C[C@H](CO)N1C[C@H](C)[C@@H](CN(C)S(C)(=O)=O)Oc2ncc(/C=C/c3ccccc3)cc2C1=O,–,·,–,·
Cc1cccc(N=Cc2c(O)n(-c3ccccc3)c(=O)c3ccccc23)c1,·,·,·,91
CCc1ccccc1NC(=O)Cn1c(-c2nonc2N)nc2ccccc21,–,–,–,–
C[C@H](CO)N1C[C@H](C)[C@H](CN(C)Cc2ccc(C(F)(F)F)cc2)Oc2ccc(NC(=O)Nc3ccc(C(F)(F)F)cc3)cc2CC1=O,·,–,·,129
COc1ccc(OC)c(S(=O)(=O)c2ccc(Br)cc2)c1,·,·,·,–
C=C1C(=O)O[C@@H]2C[C@H](C)[C@@H]3CC(=O)C(C)=C3C[C@H]12,·,–,·,121
C[C@H](CO)N1C[C@H](C)[C@H](CN(C)Cc2ccccc2)Oc2ccc(NS(=O)(=O)c3ccc(F)cc3)cc2CC1=O,·,–,·,–
Cc1[nH]c2ccccc2c1C(=O)CSc1ncn[nH]1,–,–,–,–
Cc1c(NC(=O)CN(c2ccc(Br)cc2)S(C)(=O)=O)cccc1[N+](=O)[O-],–,–,–,–
C[C@H]1CN([C@@H](C)CO)C(=O)Cc2cc(NS(=O)(=O)c3ccc(F)cc3)ccc2O[C@@H]1CN(C)CC1CCCCC1,·,–,·,123.2
CC(C)NC(=O)Nc1cccc2c1O[C@H](CN(C)CC1CCCCC1)[C@@H](C)CN([C@H](C)CO)C2=O,·,·,·,–
CCCc1ccc(O)c(N)c1,·,·,·,124
Cc1cc(C)c(S(=O)(=O)NC(CC(=O)O)c2ccccc2)cc1C (stereo unspecified),–,–,–,·
COc1ccc(NC(=O)Nc2cccc3c2O[C@@H](CN(C)Cc2ccc(C(=O)Nc4ccccc4N)cc2)[C@H](C)CN([C@H](C)CO)C3=O)cc1,·,·,·,125.3
CCCC(O)c1c(O)cccc1C1(O)CC(=O)C/C1=C\C(O)CC(=O)O (stereo unspecified),–,–,–,121
SMILES,ID4 SMM,STK33 inh,mut p53 react,NOMO-1 viab
O=C1c2ccccc2C(=O)N1CC12CC3CC(CC(C3)C1)C2,·,·,·,98
COC(=O)c1cc(N2C(=O)C3C4C=CC(C)(O4)C3C2=O)ccc1Cl (stereo unspecified),·,–,·,113
C[C@H]1CN([C@@H](C)CO)C(=O)Cc2cc(NS(=O)(=O)c3ccc(F)cc3)ccc2O[C@H]1CN(C)Cc1ccc(-c2ccccc2)cc1,·,–,–,108
O=C(CSc1nnnn1-c1ccccc1)Nc1ccc(Cl)c(C(=O)O)c1,+,–,–,–
CC(C)Oc1ccc2c(=O)cc(-c3ccccc3)oc2c1,·,–,–,–
S=c1nc(C23CC4CC(CC(C4)C2)C3)[nH][nH]1,·,–,·,–
COC(=O)c1c(NC(=O)COc2ccccc2)sc(C)c1-c1ccccc1,–,–,–,–
C[C@@H]1O[C@@H](O[C@H]2[C@H](O)[C@@H](O)[C@H](OC[C@H]3O[C@@H](OC(=O)[C@]45CCC(C)(C)CC4C4=CCC6[C@@]7(C)CC[C@H](O)C(C)(C)C7CC[C@@]6(C)[C@]4(C)CC5)[C@H](O)[C@@H](O)[C@@H]3O)O[C@@H]2CO)[C@H](O)[C@H](O)[C@H]1O (stereo partly specified),·,–,·,122
COc1ccccc1-c1cc(C(F)(F)F)nc(S(=O)(=O)CCCC(=O)N2CCOCC2)n1,–,–,–,136
O=c1c(-c2ccc(O)cc2)coc2cc(O[C@@H]3O[C@H](CO)[C@@H](O)[C@H](O)[C@H]3O)cc(O)c12,–,–,–,96
COc1cc(O)c(C(=O)/C=C/c2ccc(O)c(OC)c2)c(OC)c1,·,51,·,–
CCC(=O)NC(c1ccco1)c1cc(Cl)c2cccnc2c1O (stereo unspecified),·,·,·,126
C[C@H]1CN([C@@H](C)CO)C(=O)Cc2cc(NC(=O)Nc3ccccc3)ccc2O[C@@H]1CN(C)Cc1ccc(C(F)(F)F)cc1,·,–,·,–
CC(C)NC(=O)N(C)C[C@@H]1Oc2ccc(NS(C)(=O)=O)cc2CC(=O)N([C@H](C)CO)C[C@@H]1C,·,–,·,–
COc1ccc(CN(C)C[C@H]2Oc3c(NC(=O)Nc4ccc(OC)cc4)cccc3C(=O)N([C@H](C)CO)C[C@@H]2C)cc1,–,·,–,–
CS(=O)(=O)N(CC(=O)Nc1ccccc1-c1ccccc1)c1ccc(Br)cc1,–,–,–,–
C[C@@H]1CN([C@@H](C)CO)C(=O)c2cccc(NC(=O)c3ccc(-c4nccs4)cc3)c2O[C@H]1CN(C)Cc1ccc2c(c1)OCO2,·,·,·,103
Cc1cc([N+](=O)[O-])ccc1NC(=O)CSc1nnc(-c2ccccc2)o1,–,–,66.9,–
C[C@@H]1CCCCO[C@@H](CN(C)C(=O)Nc2ccccc2)[C@@H](C)CN([C@@H](C)CO)C(=O)c2cc(NC(=O)Nc3ccccc3)ccc2O1,–,·,–,·
Cc1noc(C)c1NC(=O)Nc1ccc2c(c1)CC(=O)N([C@H](C)CO)C[C@H](C)[C@H](CN(C)S(=O)(=O)c1cccs1)O2,–,–,–,–
COc1cc(-c2cc(=O)c3c(O)c(OC)c(OC)c(O)c3o2)ccc1O,·,65,–,·
C[C@@H]1CN([C@@H](C)CO)C(=O)c2cc(NS(=O)(=O)c3ccccc3)ccc2O[C@H]1CN(C)Cc1ccc(C(=O)Nc2ccccc2N)cc1,·,·,·,–
NC(=O)c1ccc(N2CCN(C(c3ccccc3)c3ccccc3)CC2)nc1,·,·,·,109
C[C@@H]1CN([C@H](C)CO)C(=O)c2cc(NC(=O)Cn3cnnn3)ccc2O[C@H]1CN(C)CC1CCCCC1,·,·,·,–
Oc1c(C(Nc2ccccn2)c2ccccn2)cc(Cl)c2cccnc12 (stereo unspecified),–,–,–,112
C[C@@H]1CN([C@@H](C)CO)C(=O)Cc2cc(NC(=O)Nc3ccccc3)ccc2O[C@@H]1CN(C)Cc1ccc(C(F)(F)F)cc1,·,–,·,119
CC(C)=CCCC1(C)C=Cc2c(c(C)cc3c2[nH]c2cc(O)ccc23)O1 (stereo unspecified),·,–,–,107.9
C[C@@H]1CN([C@@H](C)CO)C(=O)c2cc(NC(=O)Nc3ccc4c(c3)OCO4)ccc2O[C@H]1CN(C)Cc1ccc(-c2ccccc2)cc1,·,·,·,116

# Assay outcomes deposited in PubChem BioAssay by Broad Institute.
